Source: PubChem BioAssay
RN4220 kill: S. aureus RN4220 growth inhibition; AID 1259311; 330,000 compounds, 0.33% hits; OD600, 16 h; inhibition, % (test concentration not listed); in the data active means inhibition above about 85%;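 further: plate controls were untreated cells for no effect and reference antibiotic for full effect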
Sa ugtP lethal: compounds lethal to S. aureus RN4220 ugtP deletion mutant; AID 1259309; growth inhibition, % (concentration not given with the values); 330,000 compounds, 0.54% hits; OD600 growth, 16 h; in the data active means growth inhibition above about 68%;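 further: plate controls were untreated wells for no effect and antibiotic for full effect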
Mtb hypoxia rep: inhibitors of hypoxia-regulated fluorescent reporter in Mycobacterium tuberculosis; M. tuberculosis hypoxia-regulated fluorescent reporter, fluorescence; 300,000 compounds, 0.1% hits; fluorescence inhibition, % (test concentration not listed); in the data active means fluorescence inhibition mostly above about 23%, no sharp cut-off; inactive means mostly below about 17%
* = called active by the depositor; / = no result shown. An excerpt weighted towards active compounds, which were near 0.68% of everything screened.

SMILES | RN4220 kill | Sa ugtP lethal | Mtb hypoxia rep
COc1ccccc1CNC(=O)Nc1cccs1 | 53 | 26 | 4
O=C(NNC1=C(C(=O)C(F)(F)F)CCC1)c1ccccc1O | 100* | 101* | -8
COc1ccc(Cl)cc1NC(=O)c1[nH]nc(OC)c1[N+](=O)[O-] | 14 | -4 | -7
Cn1ncc(C#N)c1N=CN(Cc1ccccc1)Cc1ccccc1 | 101* | 100* | /
CCc1nnc(NS(=O)(=O)c2ccc(Nc3ccc([N+](=O)[O-])c4nonc34)cc2)s1 | 6 | -4 | 39*
COc1ccc(N=C2SC(=Cc3ccc(C)o3)C(=O)N2CC(C)C)cc1 | -4 | 43 | 4
COc1ccc(S(=O)(=O)Nc2cccc3c2OC(CN(C)C(=O)Nc2c(C)noc2C)C(C)CN(C(C)CO)C3=O)cc1 (stereo not given) | 4 | 1 | 6
CCCC1CCC(c2ccc(C(=O)NN)cc2)CC1 (stereo not given) | -12 | 98* | 8
O=C(Nc1nnc(-c2ccc(Cl)cc2)o1)c1nc2ccccc2s1 | 100* | 99* | 6
OC(CNCC1CCCO1)Cn1c2ccc(Cl)cc2c2cc(Cl)ccc21 (stereo not given) | 48 | -19 | 14
COC(=O)C=CC1=CN(Cc2ccccc2)CCC1=O | 10 | 4 | 15
CCOC1OC(C(=O)NC2CC2)=CC(c2csc3ccccc23)C1CCCO (stereo not given) | 11 | 0 | 0
CCCCCCCn1ccc(=N)cc1 | 1 | 5 | /
CC1CCCN(C(=O)CSc2nnc(-c3cccs3)o2)C1 (stereo not given) | 5 | 6 | 51*
O=C(/C=C\c1ccco1)NC(=S)Nc1ccccc1O | 6 | 6 | 15
Cc1ccc(N=C2SC(C(=O)Nc3ccc(OC(F)(F)F)cc3)C(N)=C2C(=O)Nc2c(C)cc(C)cc2C)cc1 (stereo not given) | 100* | 100* | 8
CC(=NNC(=O)c1cc(C(C)C)[nH]n1)c1ccncc1 | 6 | 0 | 15
CCOC(=O)C1C2COc3ccccc3C2N2C(=O)N(c3ccc(Cl)cc3)C(=O)[C@]12C (stereo not given in full) | 5 | -1 | 5
O=C(O)CN1C(=O)c2cccc3c(Br)ccc1c23 | 2 | 0 | 4
COc1ccc2nc(C)cc(NN=Cc3ccc(F)cc3)c2c1 | 8 | -15 | 78*
O=c1cc(-c2ccccc2)[nH]n1-c1nc2ccccc2s1 | 80 | 91* | /
CCNC(=O)C(=Cc1cccc([N+](=O)[O-])c1)NC(=O)c1ccc(C)cc1 | 3 | 1 | 3
NC(=O)C(=NOC(=O)c1ccco1)c1nc(-c2ccc(Br)cc2)cs1 | -3 | 93* | 3
CC(C)(C)C1COC(=O)C(Cc2ccc(F)cc2)CCC=CCC(CC(=O)N(CCO)Cc2ccccc2)C(=O)N1 (stereo not given) | 0 | 3 | 2
C=C1CCN(C(C(=O)NCc2ccco2)C(C)C)S(=O)(=O)c2ccccc21 (stereo not given) | -1 | -6 | 2
SMILES | RN4220 kill | Sa ugtP lethal | Mtb hypoxia rep
Cc1cccc(N2CCN(C(=O)c3ccc(CS(=O)Cc4ccc(Cl)cc4)o3)CC2)c1C (stereo not given) | -3 | 69 | 11
O=C1C=C(c2ccc(O)cc2)CC(c2ccc(Cl)cc2)C1 (stereo not given) | -2 | -19 | -2
O=C(c1ccc(Cl)cc1)C(CN1CCCC1)c1ccccc1 (stereo not given) | 67 | 87* | 14
CN(C)N=Cc1ccc(OS(=O)(=O)c2ccccc2)cc1 | 8 | -4 | -7
CCN1C(=O)C2C(c3ccc(-c4ccc(Cl)c(Cl)c4)c(OC)c3)N[C@@](C)(C(=O)OC)C2C1=O (stereo not given in full) | -5 | 10 | 20
Oc1ccc(N=Nc2ccc3ccccc3c2)cc1 | 99* | 99* | 4
CCCCN1CCC2C=CCC(C(=O)Nc3ccccc3)C2C1=O (stereo not given) | 2 | -2 | 8
CN(Cc1cccc(C(F)(F)F)c1)C(=O)C1CCC(=O)N(CC2CCCCC2)C1 (stereo not given) | -1 | -5 | -7
Clc1ccc(N=c2ssnc2Cl)nc1 | 26 | 95* | 7
CCCSc1ccc(C2N[C@@](Cc3ccccc3)(C(=O)OC)C3C(=O)N(C)C(=O)C23)cc1 (stereo not given in full) | 2 | 2 | 7
Cc1ccc(-c2csc3nc4cc(C(N)=O)ccc4c(=O)n23)cc1 | -2 | 5 | 9
O=C(NN=Cc1cccnc1)c1ccc(NC(=O)c2ccccc2Cl)cc1 | 4 | 8 | 4
CCOC(=O)C1C2COc3cc(OC)ccc3C2N2C(=O)N(c3ccc(F)cc3)C(=O)[C@@]12C (stereo not given in full) | 5 | -5 | 16
NC(=O)c1ccc2c(=O)n3c(-c4cccs4)csc3nc2c1 | 7 | 88* | 7
CC(C)(C)OC(=O)CC1CC=CCC(CC(=O)NCCO)C(=O)N2CCCC2COC1=O (stereo not given) | 5 | -1 | 7
Cc1cc(C)cc(N2C(=O)NC(=O)C(=Cc3cccn3-c3ccc(Cl)cc3)C2=O)c1 | 3 | -8 | 3
CCOc1ccccc1NCc1cc(=O)oc2cc(C)c(O)cc12 | 4 | 4 | 2
Cc1ccc(C=NNC(=O)CSc2nc3ccccc3[nH]2)o1 | -5 | -4 | -2
CS(=O)(=O)c1ccc(C(=O)NC(Cc2ccccc2)c2ccccc2)cc1 (stereo not given) | -8 | 2 | -12
ON=CC1=C(Cl)c2ccccc2CC1 | 16 | 4 | 7
CC12CCC(O)CC1=CCC1C2CCC2(C)C(c3ccn[nH]3)CCC12 (stereo not given) | -1 | 98* | -6
c1ccc(-c2nnc(-c3ccccn3)nc2NC2CCCCC2)cc1 | 97* | 89 | /
O=C(COC(=O)c1oc2ccccc2c1CSc1ccc(Cl)cc1)NC1CCCC1 | 3 | 20 | -8
CC1CN(C(C)CO)C(=O)c2cccc(NC(=O)Nc3ccc(C(F)(F)F)cc3)c2OC1CN(C)S(=O)(=O)c1cccs1 (stereo not given) | -7 | -20 | -4
O=[N+]([O-])c1ccc(C=NN=Cc2ccc([N+](=O)[O-])o2)o1 | 4 | 0 | 26
SMILES | RN4220 kill | Sa ugtP lethal | Mtb hypoxia rep
Brc1cc2c(cc1C1OCCO1)OCO2 | 4 | -2 | 5
CC(=O)C1CCC2C3CCC4CC(O)CC[C@]4(C)C3C(=O)C[C@]12C (stereo not given in full) | 10 | 6 | 7
Cc1cc(N2CCCCC2)n2ncc(-c3ccc(Cl)cc3)c2n1 | -1 | 85* | -10
O=C(NNc1c2ccccc2nc2ccccc12)c1cccc(O)c1 | 0 | -5 | 25
CCCC1OC(c2cc3c(cc2Cl)OCO3)OCC1CC (stereo not given) | -1 | 85* | 1
Cc1ccccc1C(c1ccccc1Cl)N(C)C (stereo not given) | 3 | 9 | 9
CCOc1cc(CNCc2ccncc2)cc(Br)c1OCc1ccccc1F | 4 | 92* | 12
CCOc1ccc(-c2ccc(/C=C3/C(=N)N4C(C)=CSC4=NC3=O)o2)c([N+](=O)[O-])c1 | 11 | 100* | 5
CC(C(=O)OCC(=O)Nc1cc(S(=O)(=O)N2CCOCC2)ccc1Cl)N1C(=O)C2CCCCC2C1=O (stereo not given) | 2 | -4 | -2
